697 NFkB inh – inhibitors of the PMA/ionomycin-induced NF-kB reporter in 697 B cells; actives 0.33% (n = 330,000); inhibition, % at 4 µM; 697 B-cell NF-kB luciferase reporter, 16 h; in the data active = inhibition above about 35%
aSyn 5UTR inh – 5' untranslated region of α-synuclein, MLPCN primary screen; inhibition, % (tested at 7.5 µM); alpha-synuclein 5'UTR reporter, inhibitor activity; AID 1813; actives 0.82% (n = 300,000); in the data active = inhibition above about 60%;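 also: H4 neuroglioblastoma cells stably carrying SNCA 5'UTR luciferase fusion; 0% = DMSO wells and 100% = positive control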
KLF5 inhibitor – kruppel-like factor 5 inhibition | DLD-1 KLF5 promoter-luciferase reporter, luminescence | inhibition, % at 5 µM | actives 0.23% (n = 290,000) | AID 1700;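 active = inhibition above a per-plate limit of that plate's mean compound inhibition plus 3 SD, cut at about 60% in these data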;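 also: 0% = DMSO wells and 100% = LY294002 at 200 µM; higher means less KLF5 promoter-driven luciferase light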
TMEM16A act – activates or potentiates the mouse TMEM16A chloride channel; Q8BHY3; HEK293 TMEM16A/YFP-H148Q/I152L, iodide quench fluorescence; active compounds read low; B-score at 10 µM; actives 0.3% (n = 340,000); AID 623877;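 active = fluorescence-ratio B-score plate-corrected deviation score at least 3 library SD below zero, with starting fluorescence score within 5 deviations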;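 also: channel opened by trigger with iodide after compound preincubation; score built on the fluorescence ratio of max minus min over baseline; more negative score means more quench and so TMEM16A activation or potentiation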
TMEM16A inh – inhibitors of mouse TMEM16A calcium-activated chloride channel | Q8BHY3 | HEK293 TMEM16A/YFP iodide influx fluorescence, ionomycin | normalized B-score (activity score, 25-100; higher = stronger inhibition) at 10 µM | actives 1.2% (n = 310,000);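 active = ratio plate-corrected score three or more library SD toward inhibition, starting fluorescence score within five deviations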;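 also: score derived from kinetic fluorescence span divided by baseline fluorescence per well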
Jurkat NFkB inh – lowers PMA/ionomycin-induced NF-kB signal in Jurkat cells. PMA/ionomycin-induced NF-kB luciferase reporter, luminescence. inhibition, % at 4 µM. actives 0.53% (n = 330,000); in the data active = inhibition above about 50%
TMEM16A reconf – re-confirmation of mouse TMEM16A chloride channel inhibitors; shares compounds with TMEM16A inh; HEK293 TMEM16A/YFP-H148Q, iodide quench fluorescence; ionomycin added to raise cell calcium; inhibition, % at 10 µM; actives 39% (n = 2,300); AID 652189;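 active = mean duplicate percent inhibition, scaled so buffer wells are 0 and the reference blocker 100, over three buffer SD above buffer mean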
TMEM16A Ca cntr – alters calcium mobilization in TMEM16A HEK293 cells, counter-screen. shares compounds with TMEM16A inh. TMEM16A/YFP HEK293, Fluo4 calcium mobilization. calcium response (% of ionomycin), % at 10 µM. actives 2% (n = 2,300). AID 652231;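 active = duplicate-averaged calcium signal over 20% of the ionomycin maximum, relative to buffer baseline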;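 also: each well's signal is peak minus trough fluorescence divided by its pre-addition baseline; 0% = buffer wells and 100% = ionomycin wells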
YFP-HEK293 quench – parental YFP-HEK293 iodide quench counter-screen activity | shares compounds with TMEM16A inh | ionomycin | YFP ratio F(max-min)/F0 at 10 µM | 2,300 tested, under 10 active | AID 652233;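 active = yellow fluorescent protein signal ratio exceeding the buffer control mean by over 5 SD of those controls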;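 also: ratio is mean of duplicate wells from kinetic YFP trace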
ClC-1 inh – rat ClC-1 inhibition, TMEM16A specificity screen; CHO ClC-1-YFP, iodide influx fluorescence quench; iodide control reads 0, buffer control 100; ratio percent, % at 10 µM; shares compounds with TMEM16A inh; 2,300 tested, under 10 active;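 active = duplicate-mean ratio percent above the mean of iodide-only control wells, which defines zero, plus 5 of their SD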;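 also: higher percent means stronger block of ClC-1 iodide influx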
Target sequence (P35524 whole entry, looked up): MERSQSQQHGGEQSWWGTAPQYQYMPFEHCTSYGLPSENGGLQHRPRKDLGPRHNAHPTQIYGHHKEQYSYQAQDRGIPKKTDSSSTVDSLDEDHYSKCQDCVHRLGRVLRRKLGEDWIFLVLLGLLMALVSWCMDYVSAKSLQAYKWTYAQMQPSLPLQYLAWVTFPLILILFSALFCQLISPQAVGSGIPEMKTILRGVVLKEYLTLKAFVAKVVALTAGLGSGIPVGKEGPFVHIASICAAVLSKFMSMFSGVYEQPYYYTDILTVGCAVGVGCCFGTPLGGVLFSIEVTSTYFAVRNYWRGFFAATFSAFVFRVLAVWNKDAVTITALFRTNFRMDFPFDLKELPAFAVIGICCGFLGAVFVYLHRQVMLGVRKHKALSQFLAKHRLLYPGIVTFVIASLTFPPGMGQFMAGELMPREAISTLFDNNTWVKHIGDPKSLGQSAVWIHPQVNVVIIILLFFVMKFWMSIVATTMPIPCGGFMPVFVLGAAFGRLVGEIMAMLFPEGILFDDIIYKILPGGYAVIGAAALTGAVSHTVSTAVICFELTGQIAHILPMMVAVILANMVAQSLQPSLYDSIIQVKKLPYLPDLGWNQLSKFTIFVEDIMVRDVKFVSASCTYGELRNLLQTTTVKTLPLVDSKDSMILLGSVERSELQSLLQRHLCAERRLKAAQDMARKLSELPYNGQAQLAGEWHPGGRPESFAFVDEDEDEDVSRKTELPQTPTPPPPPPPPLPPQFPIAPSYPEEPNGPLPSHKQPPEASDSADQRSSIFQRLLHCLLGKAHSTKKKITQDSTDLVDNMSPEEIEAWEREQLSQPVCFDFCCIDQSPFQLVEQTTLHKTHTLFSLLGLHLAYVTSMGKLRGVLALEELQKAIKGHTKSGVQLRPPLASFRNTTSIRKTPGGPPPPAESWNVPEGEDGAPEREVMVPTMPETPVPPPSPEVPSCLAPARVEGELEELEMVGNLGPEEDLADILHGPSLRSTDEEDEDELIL
Numbers without * were called inactive; i = inactive; / = no result given. Sampled rows, rich in hits. Any-hit rate of the full collection: about 2.5%.

SMILES | 697 NFkB inh | aSyn 5UTR inh | KLF5 inhibitor | TMEM16A act | TMEM16A inh | Jurkat NFkB inh | TMEM16A reconf | TMEM16A Ca cntr | YFP-HEK293 quench | ClC-1 inh
CCc1cc(C(=O)Cc2ccc(F)cc2)c(O)cc1O | -4 | 7 | -13 | i | 100* | 4 | 68%* | i | -0.82 | -10
O=C(NCc1ccc(Cl)cc1Cl)c1ccccn1 | 7 | / | -21 | i | 25* | 12 | i | i | -1.1 | -11
O=C1CC(O)(C(F)(F)F)Oc2c1ccc1ccccc21 (configuration not stated) | 9 | -30 | -16 | i | 100* | 20 | 54%* | 38%* | -1.1 | -24
CCCC(NC(=O)c1ccc(Br)o1)c1nc2ccccc2[nH]1 (configuration not stated) | 20 | / | / | i | / | -5 | / | / | / | /
COc1cccc(NC(=O)CN(C)C(C)C(=O)NC(=O)NC2CCCCC2)c1 (configuration not stated) | 8 | / | / | i | / | -20 | / | / | / | /
CC(=O)c1c(C)nn(CC(O)COc2ccc3c(c2)CCC3)c1C (configuration not stated) | -53 | 10 | -25 | i | 25* | -6 | i | i | -1.1 | -6
Cc1oncc1-c1csc(-c2ccccc2)n1 | -66 | -82 | -41 | i | 100* | -35 | i | i | -0.93 | -12
CCOc1ccc(CCNc2nc3ccc(C)cc3n3cnnc23)cc1OCC | -3 | -19 | -6 | i | i | -16 | / | / | / | /
COc1cc(CC(=O)OCC(=O)NC2CCCCC2C)cc(OC)c1OC (configuration not stated) | 11 | / | / | i | / | 15 | / | / | / | /
S=C(NCCc1ccc(Cl)cc1)Nc1ccc(Cl)cc1Cl | -16 | -13 | -11 | i | 25* | -17 | i | i | -0.97 | -12
O=S(=O)(Nc1ccccc1O)c1ccc(-c2ccccc2)cc1 | -5 | -35 | -14 | i | 100* | -8 | 58%* | i | -1.1 | -24
Cc1nc(-c2c(-c3ccc(O)cc3O)noc2C(F)(F)F)cs1 | -88 | -26 | -16 | i | 100* | -5 | i | i | -0.98 | 2
CCOC(=O)N1CCC(NC(=O)c2ccc(Cl)cc2)CC1 | 5 | 9 | -34 | i | i | 10 | / | / | / | /
COc1ccc(C(=O)Nc2nc(-c3cccs3)cs2)cc1 | -91 | -91 | -111 | i | 100* | -51 | 24%* | i | -1.1 | -16
Cc1ccc(SCCNS(=O)(=O)c2ccc3c(c2)OCCO3)cc1 | 7 | 11 | -9 | i | 25* | 11 | i | i | -1.1 | -9
CCN(CC(=O)Nc1ccc(NC(C)=O)cc1)C(=O)c1ccc2c(c1)S(=O)(=O)N=C1CCCCCN12 | -1 | 2 | / | i | i | -12 | / | / | / | /
Cc1ccc(OCCC(=O)OCC(=O)Nc2ccccc2)cc1 | 18 | 7 | -16 | i | i | 6 | / | / | / | /
CC(C)NC(=O)c1cnc(N2CCN(c3ccccn3)CC2)c2ccccc12 | -14 | 4 | -2 | i | i | 2 | / | / | / | /
Cc1c(Cl)cccc1NC(=S)NNc1ncc(C(F)(F)F)cc1Cl | -15 | -10 | -3 | i | 25* | 11 | 40%* | i | -1.2 | -13
Cc1ccc(NS(=O)(=O)c2ccc(C(=O)N3CC(C)CC(C)C3)cc2)cc1 (configuration not stated) | -27 | -5 | / | -17* | 100* | -12 | 80%* | 40%* | -1.1 | -7
NS(=O)(=O)c1ccc(NC(=O)c2ccc(F)cc2F)c(NC(=O)c2ccc(F)cc2F)c1 | 5 | 0 | -35 | i | i | -9 | / | / | / | /
CCOc1cc(C#N)c(NC(=O)c2cccnc2Cl)cc1OCC | 17 | -16 | -8 | i | i | 7 | / | / | / | /
COc1ccc(-c2noc(N3CCC(C(=O)Nc4ccccc4F)CC3)n2)cc1 | 24 | -10 | -57 | i | i | 10 | / | / | / | /
Cc1cc(Cl)ccc1OCC(=O)OCC(=O)c1c(N)n(C)c(=O)n(C)c1=O | 20 | / | / | i | / | 9 | / | / | / | /
CN1/C(=C\C=C(/C#N)C(=O)Nc2ccccc2F)C(C)(C)c2ccccc21 | 15 | 25 | -39 | i | i | 4 | / | / | / | /
SMILES | 697 NFkB inh | aSyn 5UTR inh | KLF5 inhibitor | TMEM16A act | TMEM16A inh | Jurkat NFkB inh | TMEM16A reconf | TMEM16A Ca cntr | YFP-HEK293 quench | ClC-1 inh
O=C(Nc1nc(-c2ccc(-c3ccccc3)cc2)cs1)C1CCCO1 (configuration not stated) | -38 | -65 | -4 | i | 100* | -9 | i | i | -0.9 | -21
CC(Cc1cccs1)NC(=S)Nc1ccc(Cl)cc1 (configuration not stated) | -47 | -51 | -21 | i | 25* | -1 | 38%* | i | -1.2 | -15
NC(=O)c1cc(S(=O)(=O)N2CCCCC2)cs1 | -3 | -12 | -1 | i | i | 5 | / | / | / | /
CCCCNC(=S)Nc1ccc(SC(F)F)cc1 | -30 | -164 | -25 | i | 100* | -17 | 54%* | i | -0.95 | -16
COc1ccc(S(=O)(=O)Nc2ccc(C(N)=O)cc2)cc1C(=O)N1CCCCCC1 | 4 | 6 | 0 | i | i | -1 | / | / | / | /
O=C(CSc1ccc(Br)cc1)NCC(c1ccco1)N1CCCCC1 (configuration not stated) | -17 | 7 | / | i | i | -13 | / | / | / | /
Cc1ccc2nc(NC(=O)CCn3cccc3)sc2c1 | -23 | -115 | -35 | i | i | -29 | / | / | / | /
COc1ccc(CN2CCC(n3nccc3NC(=O)CCc3ccccc3)CC2)c(C)c1C | -25 | 5 | -11 | i | / | -10 | / | / | / | /
CCCCN(CCCC)CCNC(=O)CNC(=O)c1cccs1 | -5 | 8 | -28 | i | 100* | -1 | i | i | -0.96 | -8
Cc1cc(C)cc(-n2c(C)cc(/C=N/NC(=O)CSc3ncccn3)c2C)c1 | 2 | -28 | 6 | i | 25* | 13 | i | i | -0.89 | 3
COc1ccc(CCNC(=O)C2CCCN(c3ncnc4c3nc3n4CCCCC3)C2)c(OC)c1 (configuration not stated) | -10 | 18 | -12 | i | i | -1 | / | / | / | /
Clc1ccccc1CSc1cnnc2ccccc12 | / | / | / | i | / | / | / | / | / | /
